# Data: PubChem BioAssay (NCI)
# Compounds without any hit were thinned out: in the full panel of roughly 79,000, 15% have a hit. A number with no mark means an inactive call. Calls of active or inactive are those of the source. Cut-off read from the data, not from the text of the source: active = growth inhibition above about 70%; inactive = the rest.
# Legend:
# [1] = NCI Yeast Anticancer Drug Screen. Data for the wt1 strain (AID 149);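 note: 0% = growth of vehicle-treated wt1 cultures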; settings: S. cerevisiae wt1 strain (SPY 50644) growth inhibition, hits give high values
# Outline: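 wt1 strain grown with compound or vehicle; inhibition taken from the growth difference.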
# [2] = NCI Yeast Anticancer Drug Screen. Data for the rad50EPP+ strain (AID 151);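 note: 0% = growth of vehicle-treated control cultures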; settings: S. cerevisiae rad50 mutant strain, hits give high values
# Outline: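 Vehicle-normalised growth inhibition; rad50EPP+ yeast strain, altered in DNA damage repair, compound-treated.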
# [3] = NCI Yeast Anticancer Drug Screen. Data for the mgt1 strain (AID 153); settings: S. cerevisiae mgt1 mutant growth inhibition, hits give high values
# Outline: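 Vehicle-normalized growth inhibition is determined in mgt1 yeast, a strain selected for a defined alteration in DNA repair or cell cycle control.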
# [4] = NCI Yeast Anticancer Drug Screen. Data for the rad50 strain (AID 155);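 note: 0% = growth of vehicle-only cultures of the same strain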; settings: S. cerevisiae rad50 strain growth inhibition, hits give high values
# Outline: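 DNA repair mutant yeast, compound exposure, growth read-out; inhibition is taken relative to vehicle.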
# [5] = NCI Yeast Anticancer Drug Screen. Data for the mec2-1 strain (AID 157); settings: S. cerevisiae mec2-1 strain, hits give high values
# Outline: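 Mutant yeast (mec2-1) grown with compound; growth inhibition relative to vehicle control reported.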
# [6] = NCI Yeast Anticancer Drug Screen. Data for the sgs1 mgt1 strain (AID 161);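 note: 0% = growth of cultures given vehicle only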; settings: S. cerevisiae sgs1 mgt1 strain, hits give high values
# Outline: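 This yeast growth screen uses a strain with defined DNA-repair lesions; compound-treated growth is compared with vehicle-treated growth.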
# [7] = NCI Yeast Anticancer Drug Screen. Data for the CLN2oe strain (AID 163);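 note: 0% = growth of vehicle-only control cultures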; settings: S. cerevisiae CLN2oe strain, hits give high values
# Outline: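 Compounds are applied to yeast harbouring a defined cell-cycle control change; reduced growth compared with vehicle-treated controls gives the value.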
# [8] = NCI Yeast Anticancer Drug Screen. Data for the cln2 rad14 strain (AID 165);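 note: 0% = growth equal to vehicle treated cultures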; settings: S. cerevisiae cln2 rad14 strain, hits give high values
# Outline: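 Readout is yeast growth inhibition versus vehicle-treated controls, using a strain with cln2 and rad14 alterations exposed to compound.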
# [9] = NCI Yeast Anticancer Drug Screen. Data for the bub3 strain (AID 167); settings: S. cerevisiae bub3 mutant strain, hits give high values
# Outline: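 In this screen, a yeast mutant lacking normal mitotic checkpoint function is challenged with compound. Relative growth versus vehicle gives the inhibition value.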
# [10] = NCI Yeast Anticancer Drug Screen. Data for the wt2 strain (AID 169);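 note: 0% = growth of vehicle-treated yeast cultures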; settings: S. cerevisiae wt2 strain growth inhibition, hits give high values
# Outline: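 Against vehicle-treated controls, the growth of yeast exposed to each compound was compared, and the inhibition was recorded.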
# [11] = NCI Yeast Anticancer Drug Screen. Data for the mlh1 strain (AID 171);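 note: 0% = growth of vehicle-treated control cultures of the same strain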; settings: S. cerevisiae mlh1 strain growth inhibition, hits give high values
# Outline: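 Measured: yeast growth. Reference: vehicle-treated controls. Organism: strain with a defined alteration affecting DNA damage repair or cell cycle control, treated with compound.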
# [12] = NCI Yeast Anticancer Drug Screen. Data for the sgs1 strain (AID 173);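 note: 0% = growth of vehicle-only control cultures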; settings: S. cerevisiae sgs1 mutant, hits give high values
# Outline: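 Each compound was added to cultures of the altered yeast strain. Growth was recorded, and inhibition was derived by comparison with vehicle controls.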
# [13] = NCI Yeast Anticancer Drug Screen. Data for the mlh1 rad18 strain (AID 175); settings: S. cerevisiae mlh1 rad18 strain growth inhibition, hits give high values
# Outline: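 Genetically defined yeast (DNA repair-deficient) exposed to compounds; growth inhibition determined relative to vehicle.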
# [14] = NCI Yeast Anticancer Drug Screen. Data for the rad18 strain (AID 177); settings: S. cerevisiae rad18 mutant growth inhibition, hits give high values
# Outline: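 Vehicle-treated cultures served as the baseline for scoring compound-induced growth inhibition in DNA-repair-mutant yeast.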
# [15] = NCI Yeast Anticancer Drug Screen. Data for the rad14 strain (AID 159);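 note: 0% = growth of vehicle-treated control cultures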; settings: S. cerevisiae rad14 strain growth inhibition, hits give high values
# Outline: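 DNA repair-defective yeast, compound-exposed; % growth inhibition derived by comparison with vehicle-treated controls.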
# [16] = at 5.0 µM (retest, dose inferred, filed as 0.5)
# [17] = at 50.0 µM (retest, dose inferred, filed as 5.0)
structure (smiles),measurement,setting,value
CCOc1ccc2ccc3cccnc3c2n1,growth inhibition,[1]; at 1.2 µM,-5%
same,growth inhibition,[1]; at 3.7 µM,-2%
same,growth inhibition,[1]; at 11.0 µM,2%
same,growth inhibition,[1]; at 33.0 µM,18%
same,growth inhibition,[1]; at 100.0 µM,48%
same,growth inhibition,[2]; at 1.2 µM,-8%
same,growth inhibition,[2]; at 3.7 µM,11%
same,growth inhibition,[2]; at 11.0 µM,23%
same,growth inhibition,[2]; at 33.0 µM,61%
same,growth inhibition,[2]; at 100.0 µM,88% (active)
same,growth inhibition,[3]; at 1.2 µM,-4%
same,growth inhibition,[3]; at 3.7 µM,8%
same,growth inhibition,[3]; at 11.0 µM,-10%
same,growth inhibition,[3]; at 33.0 µM,34%
same,growth inhibition,[3]; at 100.0 µM,68%
same,growth inhibition,[4]; at 1.2 µM,-5%
same,growth inhibition,[4]; at 3.7 µM,12%
same,growth inhibition,[4]; [16],-1%
same,growth inhibition,[4]; at 11.0 µM,26%
same,growth inhibition,[4]; at 33.0 µM,59%
same,growth inhibition,[4]; [17],40%
same,growth inhibition,[4]; at 50.0 µM,69%
same,growth inhibition,[4]; at 100.0 µM,74% (active)
same,growth inhibition,[5]; at 1.2 µM,-4%
same,growth inhibition,[5]; at 3.7 µM,-5%
same,growth inhibition,[5]; [16],-3%
same,growth inhibition,[5]; at 11.0 µM,8%
same,growth inhibition,[5]; at 33.0 µM,13%
same,growth inhibition,[5]; [17],28%
same,growth inhibition,[5]; at 50.0 µM,47.2%
same,growth inhibition,[5]; at 100.0 µM,35%
same,growth inhibition,[6]; [16],-8%
same,growth inhibition,[6]; [17],66%
same,growth inhibition,[6]; at 50.0 µM,70.6% (active)
same,growth inhibition,[7]; at 1.2 µM,-18%
same,growth inhibition,[7]; at 3.7 µM,-7%
same,growth inhibition,[7]; at 11.0 µM,-14%
same,growth inhibition,[7]; at 33.0 µM,4%
same,growth inhibition,[7]; at 100.0 µM,22%
same,growth inhibition,[8]; [16],-33%
same,growth inhibition,[8]; [17],-17%
same,growth inhibition,[8]; at 50.0 µM,-3.9%
same,growth inhibition,[9]; at 1.2 µM,-4%
same,growth inhibition,[9]; at 3.7 µM,-3%
same,growth inhibition,[9]; [16],-9%
same,growth inhibition,[9]; at 11.0 µM,1%
same,growth inhibition,[9]; at 33.0 µM,36%
same,growth inhibition,[9]; [17],52%
same,growth inhibition,[9]; at 50.0 µM,59%
same,growth inhibition,[9]; at 100.0 µM,70% (active)
same,growth inhibition,[10]; at 1.2 µM,0%
same,growth inhibition,[10]; at 3.7 µM,2%
same,growth inhibition,[10]; at 11.0 µM,8%
same,growth inhibition,[10]; at 33.0 µM,37%
same,growth inhibition,[10]; at 100.0 µM,66%
same,growth inhibition,[11]; at 1.2 µM,-3%
same,growth inhibition,[11]; at 3.7 µM,-1%
same,growth inhibition,[11]; at 11.0 µM,17%
same,growth inhibition,[11]; at 33.0 µM,54%
same,growth inhibition,[11]; at 100.0 µM,63%
same,growth inhibition,[12]; at 1.2 µM,-3%
same,growth inhibition,[12]; at 3.7 µM,1%
same,growth inhibition,[12]; at 11.0 µM,9%
same,growth inhibition,[12]; at 33.0 µM,40%
same,growth inhibition,[12]; at 100.0 µM,63%
same,growth inhibition,[13]; [16],2%
same,growth inhibition,[13]; [17],40%
same,growth inhibition,[13]; at 50.0 µM,35%
same,growth inhibition,[14]; at 1.2 µM,-3%
same,growth inhibition,[14]; at 3.7 µM,8%
same,growth inhibition,[14]; at 11.0 µM,23%
same,growth inhibition,[14]; at 33.0 µM,60%
same,growth inhibition,[14]; at 100.0 µM,72% (active)
CC1(C)CC(=O)C(C(CC(c2ccccc2)c2cc3c(cc2O)OCO3)C2=C(O)CC(C)(C)CC2=O)=C(O)C1 (stereo unspecified),growth inhibition,[1]; at 1.2 µM,-84%
same,growth inhibition,[1]; at 3.7 µM,-3%
same,growth inhibition,[1]; at 11.0 µM,22%
same,growth inhibition,[1]; at 33.0 µM,75% (active)
same,growth inhibition,[1]; at 100.0 µM,85% (active)
same,growth inhibition,[2]; at 1.2 µM,-2%
same,growth inhibition,[2]; at 3.7 µM,-1%
same,growth inhibition,[2]; at 11.0 µM,8%
same,growth inhibition,[2]; at 33.0 µM,18%
same,growth inhibition,[2]; at 100.0 µM,10%
same,growth inhibition,[4]; at 1.2 µM,-2%
same,growth inhibition,[4]; at 3.7 µM,1%
same,growth inhibition,[4]; [16],11%
same,growth inhibition,[4]; at 11.0 µM,33%
same,growth inhibition,[4]; at 33.0 µM,77% (active)
same,growth inhibition,[4]; [17],96% (active)
same,growth inhibition,[4]; at 50.0 µM,94.8% (active)
same,growth inhibition,[4]; at 100.0 µM,83% (active)
same,growth inhibition,[5]; at 1.2 µM,-6%
same,growth inhibition,[5]; at 3.7 µM,-3%
same,growth inhibition,[5]; [16],1%
same,growth inhibition,[5]; at 11.0 µM,43%
same,growth inhibition,[5]; at 33.0 µM,84% (active)
same,growth inhibition,[5]; [17],97% (active)
same,growth inhibition,[5]; at 50.0 µM,93.5% (active)
same,growth inhibition,[5]; at 100.0 µM,87% (active)
same,growth inhibition,[15]; at 1.2 µM,-1%
same,growth inhibition,[15]; at 3.7 µM,1%
same,growth inhibition,[15]; at 11.0 µM,22%
same,growth inhibition,[15]; at 33.0 µM,68%
same,growth inhibition,[15]; at 100.0 µM,78% (active)
same,growth inhibition,[6]; [16],0%
same,growth inhibition,[6]; [17],96% (active)
same,growth inhibition,[6]; at 50.0 µM,96.8% (active)
same,growth inhibition,[7]; at 1.2 µM,-5%
same,growth inhibition,[7]; at 3.7 µM,-3%
same,growth inhibition,[7]; at 11.0 µM,1%
same,growth inhibition,[7]; at 33.0 µM,76% (active)
same,growth inhibition,[7]; at 100.0 µM,87% (active)
same,growth inhibition,[8]; [16],21%
same,growth inhibition,[8]; [17],98% (active)
same,growth inhibition,[8]; at 50.0 µM,95% (active)
same,growth inhibition,[9]; at 1.2 µM,-3%
same,growth inhibition,[9]; at 3.7 µM,-9%
same,growth inhibition,[9]; [16],74% (active)
same,growth inhibition,[9]; at 11.0 µM,-6%
same,growth inhibition,[9]; at 33.0 µM,63%
same,growth inhibition,[9]; [17],99% (active)
same,growth inhibition,[9]; at 50.0 µM,96% (active)
same,growth inhibition,[9]; at 100.0 µM,82% (active)
same,growth inhibition,[10]; at 1.2 µM,-4%
same,growth inhibition,[10]; at 3.7 µM,-5%
same,growth inhibition,[10]; at 11.0 µM,21%
same,growth inhibition,[10]; at 33.0 µM,88% (active)
same,growth inhibition,[10]; at 100.0 µM,88% (active)
same,growth inhibition,[12]; at 1.2 µM,-1%
same,growth inhibition,[12]; at 3.7 µM,10%
same,growth inhibition,[12]; at 11.0 µM,62%
same,growth inhibition,[12]; at 33.0 µM,87% (active)
same,growth inhibition,[12]; at 100.0 µM,87% (active)
same,growth inhibition,[13]; [16],3%
same,growth inhibition,[13]; [17],97% (active)
same,growth inhibition,[13]; at 50.0 µM,95.6% (active)
same,growth inhibition,[14]; at 1.2 µM,-2%
same,growth inhibition,[14]; at 3.7 µM,5%
same,growth inhibition,[14]; at 11.0 µM,28%
same,growth inhibition,[14]; at 33.0 µM,82% (active)
same,growth inhibition,[14]; at 100.0 µM,82% (active)
O=Cn1c2ccccc2c2ccccc21,growth inhibition,[1]; at 1.2 µM,-16%
same,growth inhibition,[1]; at 3.7 µM,-14%
same,growth inhibition,[1]; at 11.0 µM,-8%
same,growth inhibition,[1]; at 33.0 µM,-7%
same,growth inhibition,[1]; at 100.0 µM,23%
same,growth inhibition,[2]; at 1.2 µM,-54%
same,growth inhibition,[2]; at 3.7 µM,-27%
same,growth inhibition,[2]; at 11.0 µM,0%
same,growth inhibition,[2]; at 33.0 µM,10%
same,growth inhibition,[2]; at 100.0 µM,91% (active)
same,growth inhibition,[4]; at 1.2 µM,-42%
same,growth inhibition,[4]; at 3.7 µM,-4%
same,growth inhibition,[4]; [16],63%
same,growth inhibition,[4]; at 11.0 µM,9%
same,growth inhibition,[4]; at 33.0 µM,-1%
same,growth inhibition,[4]; [17],90% (active)
same,growth inhibition,[4]; at 50.0 µM,64.2%
same,growth inhibition,[4]; at 100.0 µM,82% (active)
same,growth inhibition,[5]; at 1.2 µM,-51%
same,growth inhibition,[5]; at 3.7 µM,-30%
same,growth inhibition,[5]; [16],57%
same,growth inhibition,[5]; at 11.0 µM,-33%
same,growth inhibition,[5]; at 33.0 µM,-23%
same,growth inhibition,[5]; [17],90% (active)
same,growth inhibition,[5]; at 50.0 µM,44.4%
same,growth inhibition,[5]; at 100.0 µM,31%
same,growth inhibition,[15]; at 1.2 µM,-32%
same,growth inhibition,[15]; at 3.7 µM,-20%
same,growth inhibition,[15]; at 11.0 µM,-19%
same,growth inhibition,[15]; at 33.0 µM,-20%
